Measurements from PubChem BioAssay (NCI).
The panel holds about 79,000 compounds, 15% with a hit somewhere; the sample as a whole holds those more often. No stated cut-off is given here; in the data, active means growth inhibition above about 70%; inactive means the rest.

How the values were obtained:
[1] = NCI Yeast Anticancer Drug Screen. Data for the rad50 strain (AID 155);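 further: 0% = growth of vehicle-only cultures of the same strain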; conditions: S. cerevisiae rad50 strain growth inhibition; at 50.0 µM; stronger effect = higher value
Summary of the method: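 Vehicle-treated cultures provide the reference for the growth inhibition reported for compound-exposed, repair-deficient yeast.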

[2] = NCI Yeast Anticancer Drug Screen. Data for the mec2-1 strain (AID 157); conditions: S. cerevisiae mec2-1 strain, at 50.0 µM, stronger effect = higher value
Summary of the method: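 Test agents were screened against the mec2-1 yeast strain, with defined DNA repair or cell cycle alteration. Growth was scored as inhibition against vehicle-only controls.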

[3] = NCI Yeast Anticancer Drug Screen. Data for the sgs1 mgt1 strain (AID 161);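 further: 0% = growth of cultures given vehicle only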; conditions: S. cerevisiae sgs1 mgt1 strain, at 50.0 µM, stronger effect = higher value
Summary of the method: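 Mutant yeast exposed to compound; growth scored against vehicle-only wells.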

[4] = NCI Yeast Anticancer Drug Screen. Data for the cln2 rad14 strain (AID 165);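 further: 0% = growth equal to vehicle treated cultures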; conditions: S. cerevisiae cln2 rad14 strain, at 50.0 µM, stronger effect = higher value
Summary of the method: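 Growth of compound-exposed yeast (cln2 rad14 genotype) measured and expressed as inhibition relative to vehicle.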

[5] = NCI Yeast Anticancer Drug Screen. Data for the bub3 strain (AID 167); conditions: S. cerevisiae bub3 mutant strain, at 50.0 µM, stronger effect = higher value
Summary of the method: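 Mutant yeast screening strain plus compound; vehicle-treated cultures serve as the 0% inhibition reference.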

[6] = NCI Yeast Anticancer Drug Screen. Data for the mlh1 rad18 strain (AID 175); conditions: S. cerevisiae mlh1 rad18 strain growth inhibition; at 50.0 µM; stronger effect = higher value
Summary of the method: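 In this whole-cell yeast screen, a strain with altered DNA damage repair is challenged with compound, and its growth is measured against matched vehicle-treated controls.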

Measured: growth inhibition

OC(CN1CCc2ccccc2C1)c1ccccc1 (centres undefined)
inactive: [1] 42.5% | [2] 8.05% | [3] 49% | [4] 27% | [5] 39.4% | [6] 35.8%

O=C(O)Cc1ccc(I)cc1
inactive: [1] 58% | [2] -1.2% | [3] 26.9% | [4] -54% | [5] 34.2% | [6] 25.3%

COc1ccc(N2C=Nn3c(nc4sc(C)c(C)c4c3=O)C2)cc1
inactive: [1] 7% | [2] 12.9% | [3] 20.9% | [4] -12.3% | [5] 12.9% | [6] -1%

COC1OC2COC(c3ccccc3)OC2C(N=[N+]=[N-])C1O (centres undefined)
inactive: [1] -0.1% | [2] 4% | [3] -4.9% | [4] -31.2% | [5] -7.45% | [6] 2.2%

COc1ccc(C2(C)OCCCC2([NH-])C[NH-])cc1.[Cl][Pt+2][Cl] (centres undefined)
inactive: [1] 10.9% | [2] -3.15% | [3] -2.95% | [4] 21.6% | [5] -0.4% | [6] 9.45%

O=C(O)C1CCCCC1C(=O)Nc1cccc2ccccc12 (centres undefined)
inactive: [1] 6.65% | [2] -2.8% | [3] -4.3% | [4] -7.95% | [5] 24.4% | [6] -39.5%

O=S(O)CCCCSSCC(O)CO (centres undefined)
inactive: [1] 22.5% | [2] 9.65% | [3] 15.2% | [4] 63.5% | [5] 24.1% | [6] 13.7%

COc1ccc(C(=O)Nc2ccccc2C#N)cc1
inactive: [1] -0.15% | [2] -4.5% | [3] -9.25% | [4] -1.25% | [5] 1.55% | [6] -3.8%

CCCCN1C(=O)C(=O)N(CCc2ccc(OC)c(OC)c2)C1=O
inactive: [1] 28% | [2] 5.8% | [3] 11.9% | [4] 18.7% | [5] 1.35% | [6] 18.1%

NS(=O)(=O)c1ccccc1
inactive: [1] 25.2% | [2] 18.9% | [3] 7.95% | [4] -28.4% | [5] 12.4% | [6] 15.4%

CN(C)C(=S)/N=C(\N)N(C)C
inactive: [1] 4.2% | [2] -8.55% | [3] -3.8% | [4] -0.45% | [5] 1.7% | [6] 15.6%

COc1ccc(-c2cc(C(=O)Nc3cc(Cl)cc(Cl)c3)c3ccccc3n2)cc1
inactive: [1] -13.7% | [2] -18.6% | [3] -25.8% | [4] -0.85% | [5] -17.6% | [6] 1.55%

COc1ccc(CCNC(=S)/N=C\C2=C(O)c3ccccc3C2=O)cc1OC
inactive: [1] -26.1% | [2] -51.9% | [3] -17.5% | [4] 4.65% | [5] -5.05% | [6] -19.3%

CCCC(=O)c1ccc(C)cc1
inactive: [1] -1.2% | [2] -18.8% | [3] -4.2% | [4] 13.5% | [5] 8.65% | [6] 2.65%

O=C(O)c1cc(C2CC2)nc2ccc(Br)cc12
inactive: [1] 13.6% | [2] 1.7% | [3] 2.2% | [4] 6.55% | [5] -5.6% | [6] 19.8%

CCOc1ccc(CO)cc1
inactive: [1] 8.5% | [2] 0.2% | [3] 8.55% | [4] 34% | [5] -8.95% | [6] -38.8%

CC(=O)OCCc1cccc(C)c1
inactive: [1] 3.9% | [2] -17.9% | [3] -4.8% | [4] -30.4% | [5] -10.7% | [6] 7.3%

COCCNC(=O)C1C(=O)C(=O)N(CCOC)C1=O (centres undefined)
inactive: [1] -17.8% | [2] -7.65% | [3] -17.2% | [4] -4.25% | [5] -19.6% | [6] -3.5%

C=CCNC(=S)NNC(=S)NCC=C
inactive: [1] 9.55% | [2] 34.1% | [3] 10.4% | [4] 3.6% | [5] -16.4% | [6] 22.2%
